# Measured values: PubChem BioAssay (NCI)
# About 83,000 compounds went through this panel and 20% of them were active in at least one assay; those are over-represented in the sample as a whole.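 In brief: 96-well plates, 48 h treatment, single concentration, percent growth endpoint.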 Values without a mark were called inactive. Calls of active or inactive are those of the source. Rule for the calls: active = growth percent below 10; inactive = the rest.
# Test system: MCF7 breast
# Assay: NCI-60 one-dose screen, 48 h (100 = growth as untreated, 0 = no growth, -100 = all killed)
# Conditions: 10 µM
row,Structure (SMILES),growth
1,CCOc1ccc(Nc2nc3ccccc3nc2Nc2ccc(OCC)cc2)cc1,32.9%
2,O=c1cc(-c2ccccc2)oc2cc(OCCCCNCc3ccccc3)cc(O)c12,-64.1% (active)
3,Cc1ccc(C(C)C)cc1NC(=O)c1ccccc1N(C)C,82.8%
4,CCCCSc1nc(Nc2ccc(/C(C)=N/NC(N)=S)cc2)c(C#N)c(-c2ccc(F)cc2)n1,41.3%
5,O=C(c1ccc(Cl)cc1)C1[C@H](c2ccccc2Br)[C@@H](c2ccccc2)NC12C(=O)Nc1ccccc12 (stereo partly drawn),-4.27% (active)
6,CC(=O)c1ccc(NC(=O)NCn2c(=O)[nH]c3ccccc3c2=O)cc1,83%
7,[2H]C([2H])([2H])Oc1ccc2ncc(C#Cc3cncc(C(=O)Nc4ccc(CN5CCN(C)CC5)c(C(F)(F)F)c4)c3)n2n1,-61% (active)
8,O=C1Nc2cc(Cl)ccc2/C1=C/c1ccc(OCc2ccc(Br)cc2F)cc1,6.09% (active)
9,CCCCCCCCCCCCCCCCCCCC(=O)NCCc1c[nH]c2ccc(OC(=O)CCCC(=O)OCCOOCCOOCCOOCCOOCCOOCCOOCCOOCCOOCCOOCCOOCCOOCCOC)cc12,24.3%
10,C[C@H]1[C@H](C)CC[C@]2(COC(=O)CCC(=O)NCC#CCN3CCNCC3)CC[C@]3(C)C(=CC[C@@H]4[C@@]5(C)CCCNC(C)(C)[C@@H]5CC[C@]43C)[C@H]12,1.4% (active)
11,COc1ccc2nc(Cl)c(-c3cc(-c4ccccc4)nc(N)n3)cc2c1,4.28% (active)
12,COc1ccc(CN2[C@H](C(=O)NCCCCCCC(=O)NO)Cc3c([nH]c4ccccc34)[C@H]2C2CC2)cc1,6.39% (active)
13,CN1CCN(c2ccc(Nc3nc(NCCCNC(=O)c4ccccc4)c4sccc4n3)cc2)CC1,38.4%
14,C=C1CC[C@H](C(=C)C)[C@H]2C=C(C)C(=O)C3=C(C(=O)[C@@](C)(O)C3)[C@H]12,-70.5% (active)
15,COc1ccc(N(C)c2cc(C#N)nc3ccccc23)cc1N,9.87% (active)
16,COc1ccc(C(C)=C(c2ccc(OCCCN(C)C)cc2)c2ccc(OCCCN(C)C)cc2)cc1,-69.5% (active)
17,CC1(c2ccccc2)NC(=O)N(CC(=O)Nc2ccc(C(=O)/C=C/c3ccc(Cl)cc3)cc2)C1=O (stereo not drawn),-66.6% (active)
18,NC(=Nc1ccc(OCCCCCCCCn2ccnn2)cc1)c1ccccc1,13.8%
19,COC[C@@H](CC(C)C)N=C1N/C(=C\c2ccc3ncsc3c2)C(=O)N1C,-23.3% (active)

row,Structure (SMILES),growth
1,O=C(CSc1ccc(-c2ccc(Cl)cc2)nn1)Nc1ccc(Cl)c(C(F)(F)F)c1,31.5%
2,Cc1ccc(NC(=O)NCn2c(=O)[nH]c3ccccc3c2=O)cc1,72%
3,Cc1cc(C)cc(Oc2cccc(-c3c(C)nnn3C3CCN(CCN(C)C)CC3)n2)c1,6.99% (active)
4,CC(=O)NCC1=C(C)C=C2C(=O)[C@](C)(O)C3(CC3)C(C)=C21,3.29% (active)
5,O=C(Nc1ccc(OCC(=O)c2ccccc2)cc1)Nc1ccc(Cl)c(C(F)(F)F)c1,35%
6,CCOC(=O)c1c(CSc2ccccc2)n(C)c2cc(CN(C)C)c(O)c(CN(C)C)c12,3.06% (active)
7,Cc1ccc(-c2cc(-c3cc4ccccc4nc3Cl)[nH]c(=O)n2)cc1,1.81% (active)
8,COc1ccc([C@H]2C(C(=O)c3ccc(Cl)cc3)C3(N[C@@H]2c2ccccc2)C(=O)Nc2ccc(Br)cc23)cc1 (stereo partly drawn),-7.25% (active)
9,O=C(CS(=O)(=O)c1oc(-c2ccc(Cl)cc2)nc1S(=O)(=O)c1ccc(Cl)cc1)N1CCOCC1,11.3%
10,COc1ccc(C=CC(=O)c2ccc(-n3c(C)nc4c(cnn4-c4ccccc4)c3=O)cc2)cc1,8.3% (active)
11,O=C1Nc2ccc(Cl)cc2/C1=C/c1cccc(OCc2ccccc2)c1,9.65% (active)
12,CN(C)c1ccc(/C=C/C(=O)c2ccc(NC(=O)CN3C(=O)NC(C)(c4ccccc4)C3=O)cc2)cc1 (stereo not drawn),11.8%
13,COc1cccc(C(N)=Nc2ccc(OCCCCCCn3cncn3)cc2)c1,19.2%
14,CN1CCN(Cc2ccc(C(=O)Nc3cccc(Nc4ccc5cc(O)ccc5n4)c3)cc2C(F)(F)F)CC1,-78.4% (active)
15,Nc1nnc(-c2c[nH]c3ccc(F)cc23)c(-c2c[nH]c3ncccc23)n1,34%
16,C/C(=C\CC/C=C(\C)CC/C=C(\C)CC[C@@H](O)C(C)(C)O)CC/C=C(\C)CC[C@@H](O)C(C)(C)O,13.8%
17,Cc1ccc(-c2ccc(SCC(=O)Nc3ccc(Cl)c(C(F)(F)F)c3)nn2)cc1,15.9%
18,CN1CCN(c2ccc(Nc3nc(NCCCNC(=O)c4ccc(F)cc4)c4sccc4n3)cc2)CC1,31%
19,C#Cc1ccc(S(=O)(=O)Nc2cccc(-c3csc(NC(C)=O)n3)c2)cc1,64.5%
